# Source: PubChem BioAssay (NCATS)
# Values without a mark were called inactive. Records with an inconclusive call do not appear. Activity calls are given as the source filed them. Unless noted, calls follow the shape of the dose curve; as a rule, active = well fitted curve in either direction with a large enough effect (not every such curve was filed as active); inconclusive = small, poorly fitted or top-dose-only effect, or another doubt; inactive = flat fitted curve, though single readings scatter.
# Assays:
# [1] = target: Lysosomal acid glucosylceramidase (Homo sapiens) (UniProt P04062); experiment: Glucocerebrosidase-p2 (AID 348; in the data active = potency below about 10 µM; also: potency is read from the fitted curve at half-maximal effect); settings: purified GBA, blue fluorogenic substrate, 40 min
# Outline: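 Compounds titrated from 0.6 nM upwards against 0.2 nM enzyme in pH 5.9 citric acid/KH2PO4, taurocholate, tween-20; blue fluorogenic substrate 80 uM, 40 min room temperature, stopped and read Ex 365/Em 440 for AC50.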
# [2] = AP1 Signaling Pathway (AID 357); settings: ME-180 AP-1-bla reporter, EGF-induced, beta-lactamase ratio, 5 h; at 7.69 µM (top of the series) unless noted;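 also: ME-180 reporter cells stimulated with EGF at its EC50 level; % is scaled to controls: 0 for no effect and ±100 for the full control effect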
# Outline: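 Read-out was the 460nm/530nm emission ratio (excitation 405nm) after CCF4 loading for 2.5 hours at room temperature. Cells carried an AP-1-driven beta-lactamase reporter, were stimulated with EC50 EGF plus compound for 5 hours, and AC50 values came from titrations.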
# [3] = target: Cytochrome P450 1A2 (Homo sapiens) (UniProt P05177); experiment: p450-cyp1a2 (AID 410; calls by dose curve; also: potency is read from the fitted curve at half-maximal effect;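 as to activity change, negative = inhibition: -100% = full effect of reference inhibitor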); settings: recombinant CYP1A2, luciferin-ME demethylation, luminescence; series mostly up to 11.4 µM
# Outline: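 Human CYP1A2 (20nM) demethylated Luciferin-ME at its Km (100uM) in 100mM KPO4. After 10 min compound preincubation, NADPH regeneration ran the reaction 60 min at room temperature. Luciferin was read by luminescence, normalized to 57 uM furafylline.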
# [4] = NFAT Signaling Pathway (AID 444); settings: Jurkat NFAT-bla M1, carbachol, beta-lactamase ratio, 5 h; at 7.69 µM (top of the series) unless noted;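 also: carbachol stimulus at about its EC50 of 1 µM final; % is scaled to controls: 0 for no effect and ±100 for the full control effect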
# Outline: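 Jurkat cells carrying an NFAT-driven β-lactamase reporter and co-transfected muscarinic M1 receptor were treated with compound plus carbachol (1 uM final, an EC50 level) for 5 h at 37 °C. CCF4 loading followed for 1 h at RT; 460/530 nm ratio gave %activity.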
# [5] = target: Glucocorticoid receptor (Homo sapiens) (UniProt P04150); experiment: GR-GFP Redistribution (AID 450;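 active = compounds whose dose series gives a full or clear partial fitted curve of increased nuclear translocation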; also: potency is read from the fitted curve at half-maximal effect); settings: U2OS GR-GFP nuclear translocation, laser cytometry, 2 h
# [6] = target: Glucocorticoid receptor (Homo sapiens) (UniProt P04150); experiment: GR-EFC Redistribution (AID 451; calls by dose curve; also: potency is read from the fitted curve at half-maximal effect); settings: CHO-K1 GR-EFC translocation, beta-gal luminescence, 2 h
# Outline: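 CHO-K1 cells stably expressing nuclear-localized β-gal enzyme acceptor and GR fused C-terminally to the enzyme donor fragment; ligand-driven nuclear translocation restores β-gal by complementation. Compounds titrated up to 46 uM final, 2 h at 37 °C; luminescence read.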
# [7] = target: Mitogen-activated protein kinase 10 (Mus musculus) (UniProt Q61831); experiment: JNK3 AlphaScreen Assay (AID 530); settings: JNK3 lysate, c-Jun phosphorylation; series mostly up to 57.1 µM;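 also: kinase came from lysate of stimulated human HepG2 cells; signal reports phosphorylation of biotinylated GST-cJun 1-79 at Ser73 with 10 µM ATP; % is scaled to controls: 0 for no effect and ±100 for the full control effect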
# Outline: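 JNK3 came from HepG2 lysates pre-activated with IL-1beta and TNF-alpha and phosphorylated biotinylated GST-cJun (1-79) at 10 uM ATP, pH 7.6, room temperature. Compounds were titrated. AlphaScreen signal used anti-phospho-cJun (Ser73) antibody.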
# [8] = target: 3',5'-cyclic-AMP phosphodiesterase 4B (Homo sapiens) (UniProt Q07343); experiment: qHTS Assay for Inhibitors of PDE-IV (AID 607; active = well fitted activation curve with a large enough effect in the main read-out, with a control signal flat, not every such curve was filed as active; also: % of control where 0% means no effect); settings: HEK293 ACTOne CNG channel cells, membrane potential fluorescence; series mostly up to 22.9 µM
# Outline: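 Live HEK293 cells with a modified cyclic nucleotide-gated (CNG) channel report intracellular cAMP via membrane-potential dye fluorescence (ex 535/em 590 nm). Endogenous PDE-IV was targeted. Compounds were tested at up to 22.9 uM final; RO 20-1724 100 uM served as control.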
# [9] = Stat Signaling Pathway (AID 446); settings: ME-180 (cervical carcinoma) SIE beta-lactamase reporter, IL-6 stimulated, 5 h; at 7.69 µM (top of the series) unless noted;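 also: ME-180 cervical cancer cells given 40 pM IL-6 alongside compound; SIE-controlled beta-lactamase reporter measured as 460/530 nm FRET emission ratio; % is scaled to controls: 0 for no effect and ±100 for the full control effect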
# Outline: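 IL-6/STAT signaling read in ME-180 cells via an SIE beta-lactamase reporter. Stimulus was 40 pM IL-6 (its AC50) for 5 hrs, so both activation and inhibition register.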
# [10] = target: Cytochrome P450 2C9 (Homo sapiens) (UniProt P11712); experiment: qHTS Assay for Inhibitors and Substrates of Cytochrome P450 2C9 (AID 883; active = well fitted inhibition curve with a large enough effect; also: % is scaled to controls: 0 for no effect and ±100 for the full control effect; nearly all actives have a fitted effect of over 60% in size); settings: recombinant CYP2C9, luciferin-H luminescence, 60 min; series mostly up to 57.1 µM
# Outline: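 A luminogenic readout tracked human CYP2C9 (10nM) converting deoxyluciferin (100uM, at KM) in 25mM KPO4 during 60 min at 37C with regenerated NADPH. Values normalized to 57uM sulphaphenazole as complete inhibition.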
# [11] = target: Cytochrome P450 2D6 (Homo sapiens) (UniProt P10635); experiment: qHTS Assay for Inhibitors and Substrates of Cytochrome P450 2D6 (AID 891; active = well fitted inhibition curve with a large enough effect;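 also: luciferin methyl ether substrate demethylated by CYP2D6 with NADPH regeneration; % is scaled to controls: 0 for no effect and ±100 for the full control effect; nearly all actives have a fitted effect of over 60% in size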); settings: recombinant CYP2D6, luciferin-ME EGE luminescence; series mostly up to 11.4 µM
# Outline: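 Human CYP2D6 (5 nM) with 30 uM Luciferin-ME EGE (at Km) in 100 mM KPO4, compound preincubated 10 min, then NADPH regeneration system for 60 min at room temperature. Luciferin read by luminescence; normalized to 1.43 uM quinidine.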
# [12] = target: Cytochrome P450 2C19 (Homo sapiens) (UniProt P33261); experiment: qHTS Assay for Inhibitors and Substrates of Cytochrome P450 2C19 (AID 899; active = well fitted inhibition curve with a large enough effect; also: % is scaled to controls: 0 for no effect and ±100 for the full control effect; nearly all actives have a fitted effect of over 60% in size); settings: recombinant CYP2C19, luciferin-H EGE luminescence; series mostly up to 11.4 µM
# Outline: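 NADPH-dependent conversion of Luciferin-H EGE (10uM, at KM) by 5nM enzyme in 50mM KPO4, 60 min at 37C following 10 min compound preincubation. Stopped with luciferin detection buffer; luminescence read after 20 min.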
# Sequence of Glucocorticoid receptor (Homo sapiens) (P04150 whole entry, looked up, the tested form may be a part): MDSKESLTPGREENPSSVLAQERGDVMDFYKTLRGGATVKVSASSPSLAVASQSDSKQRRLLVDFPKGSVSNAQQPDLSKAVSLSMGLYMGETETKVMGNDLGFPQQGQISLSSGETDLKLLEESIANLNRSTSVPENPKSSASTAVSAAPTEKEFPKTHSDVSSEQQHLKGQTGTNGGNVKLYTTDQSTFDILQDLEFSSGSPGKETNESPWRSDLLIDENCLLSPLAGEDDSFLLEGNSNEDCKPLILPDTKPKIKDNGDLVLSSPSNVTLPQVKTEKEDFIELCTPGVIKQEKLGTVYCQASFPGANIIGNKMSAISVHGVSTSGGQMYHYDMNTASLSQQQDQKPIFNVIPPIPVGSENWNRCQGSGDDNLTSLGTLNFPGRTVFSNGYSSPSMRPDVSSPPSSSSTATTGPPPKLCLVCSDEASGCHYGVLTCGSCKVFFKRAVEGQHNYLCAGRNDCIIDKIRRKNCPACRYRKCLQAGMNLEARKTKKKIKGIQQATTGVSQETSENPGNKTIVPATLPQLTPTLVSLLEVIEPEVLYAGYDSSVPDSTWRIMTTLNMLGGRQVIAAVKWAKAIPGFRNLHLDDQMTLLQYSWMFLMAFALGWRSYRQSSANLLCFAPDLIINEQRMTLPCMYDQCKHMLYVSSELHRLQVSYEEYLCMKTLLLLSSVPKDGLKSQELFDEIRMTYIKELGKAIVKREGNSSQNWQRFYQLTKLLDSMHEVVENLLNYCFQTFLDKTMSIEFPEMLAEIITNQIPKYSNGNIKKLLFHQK
# Sequence of Lysosomal acid glucosylceramidase (Homo sapiens) (P04062 whole entry, looked up): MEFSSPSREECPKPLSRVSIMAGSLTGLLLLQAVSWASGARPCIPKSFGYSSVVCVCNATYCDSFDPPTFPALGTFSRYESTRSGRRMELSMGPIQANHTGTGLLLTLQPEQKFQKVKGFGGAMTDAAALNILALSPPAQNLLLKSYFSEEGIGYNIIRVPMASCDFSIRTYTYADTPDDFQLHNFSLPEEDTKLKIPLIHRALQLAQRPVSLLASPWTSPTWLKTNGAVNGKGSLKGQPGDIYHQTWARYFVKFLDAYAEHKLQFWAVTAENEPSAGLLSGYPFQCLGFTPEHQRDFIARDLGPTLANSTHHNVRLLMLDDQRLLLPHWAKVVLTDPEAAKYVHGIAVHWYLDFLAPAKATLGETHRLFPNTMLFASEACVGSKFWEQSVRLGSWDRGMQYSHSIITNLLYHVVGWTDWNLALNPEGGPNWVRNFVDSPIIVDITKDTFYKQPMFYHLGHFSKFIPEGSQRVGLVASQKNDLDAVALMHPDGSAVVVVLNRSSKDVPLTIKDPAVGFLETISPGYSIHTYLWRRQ
# Sequence of Cytochrome P450 1A2 (Homo sapiens) (P05177 whole entry, looked up): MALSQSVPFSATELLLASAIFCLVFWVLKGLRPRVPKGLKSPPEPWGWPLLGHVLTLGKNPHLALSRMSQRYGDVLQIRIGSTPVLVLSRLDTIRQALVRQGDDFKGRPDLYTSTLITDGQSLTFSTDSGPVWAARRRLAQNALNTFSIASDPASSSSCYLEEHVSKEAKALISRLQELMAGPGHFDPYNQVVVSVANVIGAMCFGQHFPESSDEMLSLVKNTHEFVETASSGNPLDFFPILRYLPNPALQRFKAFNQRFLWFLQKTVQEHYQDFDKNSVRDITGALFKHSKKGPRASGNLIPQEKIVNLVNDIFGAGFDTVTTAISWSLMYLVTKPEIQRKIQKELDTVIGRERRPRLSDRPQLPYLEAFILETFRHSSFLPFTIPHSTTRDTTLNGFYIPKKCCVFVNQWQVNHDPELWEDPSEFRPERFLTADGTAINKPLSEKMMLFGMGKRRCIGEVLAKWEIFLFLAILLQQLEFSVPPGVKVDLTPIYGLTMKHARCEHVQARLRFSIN
# Sequence of 3',5'-cyclic-AMP phosphodiesterase 4B (Homo sapiens) (Q07343 whole entry, looked up): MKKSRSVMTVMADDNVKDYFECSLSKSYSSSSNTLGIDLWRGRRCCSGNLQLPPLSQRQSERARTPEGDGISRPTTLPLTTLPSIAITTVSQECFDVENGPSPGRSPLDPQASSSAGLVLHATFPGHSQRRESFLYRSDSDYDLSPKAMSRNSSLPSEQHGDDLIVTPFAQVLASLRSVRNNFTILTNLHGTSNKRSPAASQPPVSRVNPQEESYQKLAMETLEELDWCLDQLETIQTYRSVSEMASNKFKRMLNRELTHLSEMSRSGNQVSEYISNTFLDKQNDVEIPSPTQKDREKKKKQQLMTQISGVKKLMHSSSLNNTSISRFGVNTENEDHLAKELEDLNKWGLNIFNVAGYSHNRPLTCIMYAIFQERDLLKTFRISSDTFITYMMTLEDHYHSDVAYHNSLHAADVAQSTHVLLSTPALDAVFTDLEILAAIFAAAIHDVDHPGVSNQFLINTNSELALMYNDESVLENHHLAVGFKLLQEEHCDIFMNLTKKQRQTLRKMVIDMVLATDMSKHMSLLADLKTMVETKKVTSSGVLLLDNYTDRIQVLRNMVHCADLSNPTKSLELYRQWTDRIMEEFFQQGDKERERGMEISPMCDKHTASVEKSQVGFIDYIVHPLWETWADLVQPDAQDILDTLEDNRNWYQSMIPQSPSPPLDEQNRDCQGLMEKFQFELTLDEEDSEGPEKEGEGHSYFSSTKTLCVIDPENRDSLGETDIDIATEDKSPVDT
# Sequence of Cytochrome P450 2C19 (Homo sapiens) (P33261 whole entry, looked up): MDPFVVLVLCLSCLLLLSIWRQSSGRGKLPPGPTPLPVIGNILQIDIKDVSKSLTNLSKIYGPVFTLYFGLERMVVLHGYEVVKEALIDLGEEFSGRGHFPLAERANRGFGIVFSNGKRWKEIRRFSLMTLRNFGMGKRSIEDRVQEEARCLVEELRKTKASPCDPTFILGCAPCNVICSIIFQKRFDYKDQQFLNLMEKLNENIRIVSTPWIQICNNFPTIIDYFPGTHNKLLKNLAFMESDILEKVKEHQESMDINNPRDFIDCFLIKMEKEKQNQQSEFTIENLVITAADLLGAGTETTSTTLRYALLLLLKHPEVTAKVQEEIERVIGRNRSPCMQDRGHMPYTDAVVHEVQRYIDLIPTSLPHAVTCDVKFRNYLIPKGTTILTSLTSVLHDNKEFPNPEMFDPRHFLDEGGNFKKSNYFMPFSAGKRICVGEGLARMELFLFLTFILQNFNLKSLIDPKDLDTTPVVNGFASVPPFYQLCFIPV
# Sequence of Cytochrome P450 2C9 (Homo sapiens) (P11712 whole entry, looked up): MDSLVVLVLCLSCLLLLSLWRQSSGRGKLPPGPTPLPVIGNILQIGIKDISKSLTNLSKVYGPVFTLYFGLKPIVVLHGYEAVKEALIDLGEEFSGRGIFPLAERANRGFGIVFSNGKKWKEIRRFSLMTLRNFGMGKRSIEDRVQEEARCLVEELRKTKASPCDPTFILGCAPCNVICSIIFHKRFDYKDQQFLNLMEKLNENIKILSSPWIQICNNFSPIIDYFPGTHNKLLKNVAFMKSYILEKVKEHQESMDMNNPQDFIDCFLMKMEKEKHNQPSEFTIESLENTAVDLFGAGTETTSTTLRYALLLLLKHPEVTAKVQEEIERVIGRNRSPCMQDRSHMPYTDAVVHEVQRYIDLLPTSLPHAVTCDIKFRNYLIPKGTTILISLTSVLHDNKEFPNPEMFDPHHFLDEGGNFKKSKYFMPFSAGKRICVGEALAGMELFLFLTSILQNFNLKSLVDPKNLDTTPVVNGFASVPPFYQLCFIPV
# Sequence of Cytochrome P450 2D6 (Homo sapiens) (P10635 whole entry, looked up): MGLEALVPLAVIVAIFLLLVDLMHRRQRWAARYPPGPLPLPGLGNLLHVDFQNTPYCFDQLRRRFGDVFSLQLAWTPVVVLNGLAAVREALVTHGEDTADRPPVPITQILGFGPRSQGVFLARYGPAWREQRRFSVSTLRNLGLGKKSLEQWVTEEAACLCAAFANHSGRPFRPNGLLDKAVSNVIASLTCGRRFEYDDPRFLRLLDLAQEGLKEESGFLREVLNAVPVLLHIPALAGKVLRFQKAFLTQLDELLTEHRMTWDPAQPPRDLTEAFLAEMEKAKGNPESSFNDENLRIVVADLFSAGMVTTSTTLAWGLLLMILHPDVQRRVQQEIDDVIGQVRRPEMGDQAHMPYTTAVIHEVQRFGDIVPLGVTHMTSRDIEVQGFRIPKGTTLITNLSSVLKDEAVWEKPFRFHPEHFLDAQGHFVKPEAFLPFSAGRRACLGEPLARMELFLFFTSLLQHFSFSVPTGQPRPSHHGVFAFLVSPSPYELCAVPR
SMILES,Potency [1] [µM],"activity change, negative = inhibition [2] [%]",Potency [3],"activity change, negative = inhibition [4] [%]",Potency [5] [µM],Potency [6] [µM],"activity change, negative = inhibition [7]",outcome [8],"activity, negative = inhibition [9] [%]","activity change, negative = inhibition [10]",Potency [11],Potency [12]
NC(N)=NCCN=C(N)N,> 11.4,1.56,inactive,-0.323,> 46,> 9.22,1.78% [at 11.4 µM],inactive,,,,
c1cncc(CNCCN2CCNCC2)c1,> 11.4,5.14,inactive,,> 46,> 9.22,1.33% [at 11.4 µM],inactive,,,,
CN[C@H]1[C@H](C)O[C@@H](O[C@@H]2C/C=C(/C)C/C(C)=C\C=C/CC[C@@H](C)CNC(=O)/C=C\C=C/[C@H]2C)C[C@@H]1O,> 11.4,-6.3,inactive,,> 46,,1.47% [at 11.4 µM],inactive,-1.24,-5.72% [at 11.4 µM],inactive,inactive
c1cc(C2N3CCCN2CC3)ccn1 (centres undefined),> 11.4,2.62,1.26 µM (active),,> 46,> 9.22,2.87% [at 11.4 µM],inactive,3.03,,,inactive
